BAZ2B block = BAZ2B (human) inhibition. Potency, µM (highest dose often 114 µM), inactives show at the top dose activity change, negative = inhibition, actives largely listed as inhibitors. 4.4% of 360,000 active. AlphaScreen BAZ2B-H3K14Ac peptide displacement; further: on the % scale 0 is the no-effect control and ±100 the full control effect; nearly all actives have a fitted effect of over 60% in size
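Complex of BAZ2B and biotin-H3K14Ac (50 nM apiece) forms over 30 min at RT, then faces library compounds up to 110 uM for another 30 min; AlphaScreen beads added, 20 min dark incubation, luminescence read.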
PLK1 PBD block = blocks phosphopeptide binding to human PLK1 polo-box domain | P53350 | Plk1 PBD binding of FITC phosphopeptide, fluorescence polarization | Potency, µM, for inactives: max response, negative = inhibition, hits mostly inhibitors | 2.8% of 360,000 active; further: series mostly up to about 57 µM; on the % scale 0 is the no-effect control and ±100 the full control effect; nearly all actives have a fitted effect of over 65% in size
Target sequence (P53350 whole entry, looked up, the tested form may be a part): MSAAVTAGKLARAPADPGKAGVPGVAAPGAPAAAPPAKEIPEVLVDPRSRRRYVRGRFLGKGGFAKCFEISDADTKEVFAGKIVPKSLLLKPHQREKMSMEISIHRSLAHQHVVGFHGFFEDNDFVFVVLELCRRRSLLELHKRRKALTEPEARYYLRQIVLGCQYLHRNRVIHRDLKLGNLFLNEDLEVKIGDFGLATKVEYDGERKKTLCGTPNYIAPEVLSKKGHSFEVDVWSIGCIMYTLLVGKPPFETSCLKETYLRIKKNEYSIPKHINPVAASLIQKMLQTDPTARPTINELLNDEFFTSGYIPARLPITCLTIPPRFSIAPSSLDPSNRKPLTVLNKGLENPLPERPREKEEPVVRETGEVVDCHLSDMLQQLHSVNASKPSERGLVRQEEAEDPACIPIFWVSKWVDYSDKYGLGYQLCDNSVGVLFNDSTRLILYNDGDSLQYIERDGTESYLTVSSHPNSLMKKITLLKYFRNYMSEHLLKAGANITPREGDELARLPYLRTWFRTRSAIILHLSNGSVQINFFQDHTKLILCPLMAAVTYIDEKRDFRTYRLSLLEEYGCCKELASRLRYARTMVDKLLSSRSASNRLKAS
JMJD2A Tudor inh = JMJD2A Tudor domain (human) inhibition; 4.4% of 390,000 active; AlphaScreen JMJD2A-Tudor / H3K4me3 peptide binding; AID 504339; O75164; Potency, µM (top dose mostly 114 µM), without a hit: at the top dose activity change, negative = inhibition, most hits filed as inhibitors; further: on the % scale 0 is the no-effect control and ±100 the full control effect; nearly all actives have a fitted effect of over 50% in size
VDR inhibitor = vitamin D3 receptor (human) inhibition. VDR-SRC2-3 peptide fluorescence polarization, 2 h. Potency, µM, without a hit: max response, negative = inhibition, actives largely listed as inhibitors. 0.93% of 400,000 active. P11473; further: on the % scale 0 is the no-effect control and ±100 the full control effect
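Compounds are added to VDR with labelled SRC2-3 coactivator peptide and held 2 h at room temperature. Inhibition of the VDR–peptide interaction is then read as a change in fluorescence polarization.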
G9a block = inhibitors of human histone lysine methyltransferase G9a; AID 504332; G9a H3K9 monomethylation, AlphaScreen, 2 h; 8.8% of 350,000 active; Potency, µM (top dose mostly 102 µM), without a hit: at the highest dose activity, negative = inhibition, hits mostly inhibitors; further: on the % scale 0 is the no-effect control and ±100 the full control effect; nearly all actives have a fitted effect of over 75% in size
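G9a (20 nM) preincubated 15 min RT with compounds, then 500 nM biotinylated H3K9 peptide and 20 uM SAM added; 2 h RT reaction. Monomethyl-H3K9 product detected by AlphaScreen with anti-H3K9me1 antibody, streptavidin donor and anti-rabbit IgG acceptor beads.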
HP1b chromo inh = HP1-beta chromodomain-methylated histone interaction inhibition; P83916; AlphaScreen HP1-beta / biotin-H3K9me3 peptide binding; Potency, µM (series often up to 114 µM), for inactives: at the highest dose activity change, negative = inhibition, most hits filed as inhibitors; 0.56% of 390,000 active; AID 540317; further: nearly all actives have a fitted effect of over 70% in size
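HP1-beta protein (50 nM final) preincubated 30 min at room temperature with biotinylated H3(1-18)K9me3 peptide (50 nM) in PBS pH 7.4, 0.01% Tween-20, then compound added for 30 min. AlphaScreen streptavidin donor/nickel chelate acceptor beads (10 ug/mL final), 30 min dark, luminescence read.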
Numbers without * were called inactive; ! = a repeat was not active; [ ] = dose if it differs, or a comment. This is a sample that favours compounds with a hit; in the whole collection about 11% have one here. The call rests on the fitted dose curve; in most records, active means well fitted curve in the direction sought with a large enough effect; inconclusive means small, poorly fitted or top-dose-only effect, or another doubt; inactive means no such curve, though single readings can be large; an effect the other way counts as inactive or inconclusive. Potency means the concentration at half of the fitted maximal effect.

`Cc1ccc(Oc2nc(CN3CCOCC3)nc3sc4c(c23)CCC(C)C4)cc1` (stereo not given) gave BAZ2B block inconclusive, PLK1 PBD block -9%, JMJD2A Tudor inh inconclusive, VDR inhibitor -12%, G9a block 79µM* and HP1b chromo inh -5%.
CCCCN(CCCNC(=O)c1cc(Nc2ccc(OC)c(OC)c2)nc2ccccc12)c1ccccc1 was read as JMJD2A Tudor inh inconclusive, VDR inhibitor -1%, G9a block -7%[59 µM] and HP1b chromo inh -22%.
Screening O=C(COc1ccc(Cl)cc1)OCC(=O)c1ccc[nH]1 returned BAZ2B block -9%, PLK1 PBD block -3%, JMJD2A Tudor inh -14%, VDR inhibitor -16%, G9a block -67%[59 µM] and HP1b chromo inh 32%.
For CCC(=O)Nc1nnc(-c2cccs2)s1 the results were BAZ2B block 2%, PLK1 PBD block -2%, JMJD2A Tudor inh 8%, VDR inhibitor -3%, G9a block -34% and HP1b chromo inh 35%.
Screening O=C(Nc1cccc(-c2nnc(-c3ccco3)o2)c1)c1ccccc1 returned BAZ2B block -4%, PLK1 PBD block 0%, JMJD2A Tudor inh -8%, VDR inhibitor 3%, G9a block 8% and HP1b chromo inh 19%.
`Cc1cccc2sc(N(CCCN(C)C)C(=O)COc3ccccc3)nc12` gave BAZ2B block -15%, JMJD2A Tudor inh inconclusive, VDR inhibitor 1%, G9a block inconclusive and HP1b chromo inh 29%.
COc1ccc(C(=O)Nc2ccc(OCc3ccccc3)cc2)cc1[N+](=O)[O-] was read as BAZ2B block 5%[57.1 µM], PLK1 PBD block 2%, JMJD2A Tudor inh -8%, VDR inhibitor 13%, G9a block 9%[12.7 µM] and HP1b chromo inh 27%.
For CCc1cc(OCCCCNCc2ccccc2)ccc1Cl the results were BAZ2B block inconclusive, PLK1 PBD block -7%, JMJD2A Tudor inh 6.3µM*, VDR inhibitor -17%, G9a block inconclusive and HP1b chromo inh 25%.
Cc1ccc(NC(=O)/C=C/c2ccccc2)c(Br)c1 was read as BAZ2B block -2%, JMJD2A Tudor inh -3%, VDR inhibitor 0%, G9a block -5%[59 µM] and HP1b chromo inh 14%.
`Cc1ccnc2c1ccc1cccnc12` gave BAZ2B block 2.8µM*, PLK1 PBD block -2%, JMJD2A Tudor inh 5.6µM*, VDR inhibitor 10%, G9a block 13µM* and HP1b chromo inh 43%.
For CCCc1nnc(NC(=O)C2CC(=O)N(CCc3ccc(F)cc3)C2)s1 (stereo not given) the results were BAZ2B block -24%, PLK1 PBD block inconclusive, JMJD2A Tudor inh -12%, VDR inhibitor -22%, G9a block inconclusive and HP1b chromo inh -8%.
Screening O=C(O)CC(NC(=O)C12CC3CC(CC(C3)C1)C2)c1cc([N+](=O)[O-])ccc1Cl (stereo not given) returned BAZ2B block -38%, PLK1 PBD block inconclusive, JMJD2A Tudor inh 56µM*, VDR inhibitor -16%, G9a block -15% and HP1b chromo inh -1%.
For CCn1c(SCC(=O)N/N=C/C=C/c2ccco2)nnc1-c1ccccc1 the results were BAZ2B block inconclusive, PLK1 PBD block -17%, JMJD2A Tudor inh inconclusive, VDR inhibitor -18%, G9a block 16µM* and HP1b chromo inh -11%.
Screening CCN(CC)C(=O)c1sc(NC(=O)c2cccc([N+](=O)[O-])c2)c(C#N)c1C returned BAZ2B block -23%, PLK1 PBD block 1%, JMJD2A Tudor inh 18%, VDR inhibitor 4%, G9a block inconclusive and HP1b chromo inh 35%.
For CCOc1ccc(C2=Nn3c(nnc3-c3ccccn3)SC2)cc1 the results were BAZ2B block 20µM*, PLK1 PBD block -3%, JMJD2A Tudor inh 35µM*, VDR inhibitor 15%, G9a block inconclusive and HP1b chromo inh 46%.
`COc1cc2[nH]c3c(=O)n(CCN(C(C)C)C(C)C)cnc3c2cc1OC` gave BAZ2B block 1%, PLK1 PBD block 0%, JMJD2A Tudor inh -10%, VDR inhibitor -5%, G9a block 79µM* and HP1b chromo inh 41%.
`Cc1ccc(C(=O)NC(=S)Nc2cccnc2Cl)cc1` gave BAZ2B block 1%, PLK1 PBD block -15%, JMJD2A Tudor inh 0%, VDR inhibitor 3%, G9a block inconclusive and HP1b chromo inh -1%.
Screening NC1(C(=O)O)CC1 returned PLK1 PBD block -5%, JMJD2A Tudor inh 3.2µM*, VDR inhibitor 0%, G9a block 7.1µM*! and HP1b chromo inh 28%.
For CC(C)OP(=O)(OC(C)C)C(Nc1ccccc1)c1cccnc1 (stereo not given) the results were BAZ2B block -6%, PLK1 PBD block inconclusive, JMJD2A Tudor inh inconclusive, VDR inhibitor -4%, G9a block -33% and HP1b chromo inh -7%.
Screening O=C(O)CCc1ccc(-c2ccc(Cl)cc2)n1Cc1ccco1 returned BAZ2B block 50µM*, PLK1 PBD block -19%, JMJD2A Tudor inh inconclusive, VDR inhibitor 14%, G9a block inconclusive and HP1b chromo inh 6%.
`CCOC(=O)c1c(NC(=O)C2c3ccccc3Oc3ccccc32)sc(C(=O)N(CC)CC)c1C` gave BAZ2B block -10%, PLK1 PBD block inconclusive, JMJD2A Tudor inh -13%, VDR inhibitor 71µM*, G9a block -50%[59 µM] and HP1b chromo inh 23%.
O=C(N[C@@H](Cc1ccccc1)C(=O)Nc1ccc(F)cc1)C1CCNCC1 was read as BAZ2B block -3%, PLK1 PBD block inconclusive, JMJD2A Tudor inh -24%, VDR inhibitor -16% and HP1b chromo inh 20%.
`Cc1ccc(NC(=O)C2CCN(c3nc4ccccc4nc3C(F)(F)F)CC2)cc1C` gave BAZ2B block 5%, JMJD2A Tudor inh -16%, VDR inhibitor 8%, G9a block 12%[59 µM] and HP1b chromo inh -7%.
Screening O=C(Nc1ccc(S(=O)(=O)N2CCCc3ccccc32)cc1)C1CCCO1 (stereo not given) returned BAZ2B block 4%, PLK1 PBD block -9%, JMJD2A Tudor inh -25%, VDR inhibitor 6%, G9a block 45µM* and HP1b chromo inh 7%.
Cc1ccc(S(=O)(=O)Oc2ccccc2-c2ccccc2)cc1 was read as PLK1 PBD block -3%, JMJD2A Tudor inh 149%, VDR inhibitor 8% and HP1b chromo inh 136%[57 µM].

Screens deposited in PubChem BioAssay by National Center for Advancing Translational Sciences (NCATS).
